Experimental findings from ChEMBL document CHEMBL1961873, “Compounds: GSK PKIS; Assays: Nanosyn kinase panel” (2012) are described below.

The structures appear in SMILES notation.

The target in experiment [1] is Calcium/calmodulin-dependent protein kinase type II subunit alpha (Homo sapiens) (UniProt Q9UQM7). Conditions: at 1 µM.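 Also: reported value is a mean percent inhibition of CAMK2A.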
Experiment [2] addresses Calcium/calmodulin-dependent protein kinase type II subunit delta (Homo sapiens) (UniProt Q13557). Conditions: at 0.1 µM.
Experiment [3] has the same target. Particulars: at 1 µM.
The target in experiment [4] is T1, Calcium/calmodulin-dependent protein kinase type IV (Homo sapiens) (UniProt Q16566).
T1 sequence (whole entry): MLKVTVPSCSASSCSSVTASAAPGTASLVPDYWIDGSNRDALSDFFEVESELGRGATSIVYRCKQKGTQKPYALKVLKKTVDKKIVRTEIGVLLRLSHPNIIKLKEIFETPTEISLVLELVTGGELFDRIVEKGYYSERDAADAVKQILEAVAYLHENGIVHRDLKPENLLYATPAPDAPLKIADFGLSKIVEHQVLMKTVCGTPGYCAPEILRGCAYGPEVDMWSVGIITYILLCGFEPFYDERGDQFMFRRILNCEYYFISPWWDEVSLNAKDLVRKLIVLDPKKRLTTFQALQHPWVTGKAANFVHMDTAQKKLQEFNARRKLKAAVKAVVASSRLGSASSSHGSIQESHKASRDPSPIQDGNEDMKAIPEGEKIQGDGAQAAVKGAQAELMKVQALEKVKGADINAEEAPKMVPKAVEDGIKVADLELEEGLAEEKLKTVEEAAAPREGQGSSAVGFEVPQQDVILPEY
Particulars: at 0.1 µM.

The target of experiment [5] is T1, Calcium/calmodulin-dependent protein kinase type IV (Homo sapiens). Conditions: at 1 µM.
Experiment [6] has as its target T2, Serine/threonine-protein kinase Chk1 (Homo sapiens) (UniProt O14757).
T2 sequence (whole entry): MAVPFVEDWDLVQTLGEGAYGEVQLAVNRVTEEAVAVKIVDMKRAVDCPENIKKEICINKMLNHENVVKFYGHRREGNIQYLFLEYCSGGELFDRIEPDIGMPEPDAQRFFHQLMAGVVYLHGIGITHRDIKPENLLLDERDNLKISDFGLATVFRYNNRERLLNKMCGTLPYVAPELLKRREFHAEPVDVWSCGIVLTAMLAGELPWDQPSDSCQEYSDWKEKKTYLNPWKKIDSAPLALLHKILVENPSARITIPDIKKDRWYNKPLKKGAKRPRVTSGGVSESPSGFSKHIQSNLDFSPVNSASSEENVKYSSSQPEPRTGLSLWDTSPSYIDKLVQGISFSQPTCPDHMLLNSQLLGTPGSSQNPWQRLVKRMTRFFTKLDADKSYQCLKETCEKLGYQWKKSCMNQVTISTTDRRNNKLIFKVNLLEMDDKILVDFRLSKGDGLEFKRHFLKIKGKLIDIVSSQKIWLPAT
Conditions: at 0.1 µM.

Experiment [7] has as its target T2, Serine/threonine-protein kinase Chk1 (Homo sapiens). Particulars: at 1 µM.
Experiment [8] has as its target Serine/threonine-protein kinase Chk2 (Homo sapiens) (UniProt O96017). Conditions: at 0.1 µM.
The target is the same in experiment [9]. Conditions: at 1 µM.
For experiment [10], the target named is Death-associated protein kinase 1 (Homo sapiens) (UniProt P53355). Particulars: at 0.1 µM.
Experiment [11] shares this target. Particulars: at 1 µM.
Experiment [12] addresses T3, Serine/threonine-protein kinase DCLK2 (Homo sapiens) (UniProt Q8N568).
T3 sequence (whole entry): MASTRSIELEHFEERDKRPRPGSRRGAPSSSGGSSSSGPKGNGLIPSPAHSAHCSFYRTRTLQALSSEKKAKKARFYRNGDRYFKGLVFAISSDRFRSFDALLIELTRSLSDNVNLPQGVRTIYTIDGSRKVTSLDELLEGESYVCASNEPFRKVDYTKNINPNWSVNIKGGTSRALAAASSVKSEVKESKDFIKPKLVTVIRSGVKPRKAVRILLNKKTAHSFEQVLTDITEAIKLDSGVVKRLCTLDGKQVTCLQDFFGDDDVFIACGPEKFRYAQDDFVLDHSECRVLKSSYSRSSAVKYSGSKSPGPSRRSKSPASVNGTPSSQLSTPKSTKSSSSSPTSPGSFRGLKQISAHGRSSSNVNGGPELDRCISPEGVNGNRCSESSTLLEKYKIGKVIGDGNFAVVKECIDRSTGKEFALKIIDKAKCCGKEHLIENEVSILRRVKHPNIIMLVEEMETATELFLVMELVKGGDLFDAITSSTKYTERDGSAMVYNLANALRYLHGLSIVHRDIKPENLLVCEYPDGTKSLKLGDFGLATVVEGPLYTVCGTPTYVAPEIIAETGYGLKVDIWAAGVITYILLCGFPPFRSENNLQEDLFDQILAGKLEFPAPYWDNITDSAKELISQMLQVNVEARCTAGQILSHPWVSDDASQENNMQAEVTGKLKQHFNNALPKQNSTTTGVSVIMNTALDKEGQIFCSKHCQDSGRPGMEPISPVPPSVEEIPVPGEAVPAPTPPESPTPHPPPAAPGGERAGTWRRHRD
Particulars: at 0.1 µM.

The target in experiment [13] is T3, Serine/threonine-protein kinase DCLK2 (Homo sapiens). Particulars: at 1 µM.
For experiment [14], the target named is MAP kinase-activated protein kinase 2 (Homo sapiens) (UniProt P49137). Particulars: at 0.1 µM.
Experiment [15] shares this target. Particulars: at 1 µM.
Experiment [16] concerns the target MAP kinase-activated protein kinase 3 (Homo sapiens) (UniProt Q16644). Particulars: at 0.1 µM.
Experiment [17] has the same target. Conditions: at 1 µM.
In experiment [18] the target is Serine/threonine-protein kinase MARK1 (Homo sapiens) (UniProt Q9P0L2). Particulars: at 0.1 µM.
Experiment [19] has the same target. Particulars: at 1 µM.
Experiment [20] has as its target MAP/microtubule affinity-regulating kinase 3 (Homo sapiens) (UniProt P27448). Conditions: at 0.1 µM.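 Also: mean percent inhibition of MARK3 kinase activity, measured within the GSK PKIS screening panel.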

Broadly, the inhibition is the relative decrease from the control value, in per cent.

Chain of Serine/threonine-protein kinase MARK1 (Homo sapiens) (Q9P0L2 whole entry, looked up): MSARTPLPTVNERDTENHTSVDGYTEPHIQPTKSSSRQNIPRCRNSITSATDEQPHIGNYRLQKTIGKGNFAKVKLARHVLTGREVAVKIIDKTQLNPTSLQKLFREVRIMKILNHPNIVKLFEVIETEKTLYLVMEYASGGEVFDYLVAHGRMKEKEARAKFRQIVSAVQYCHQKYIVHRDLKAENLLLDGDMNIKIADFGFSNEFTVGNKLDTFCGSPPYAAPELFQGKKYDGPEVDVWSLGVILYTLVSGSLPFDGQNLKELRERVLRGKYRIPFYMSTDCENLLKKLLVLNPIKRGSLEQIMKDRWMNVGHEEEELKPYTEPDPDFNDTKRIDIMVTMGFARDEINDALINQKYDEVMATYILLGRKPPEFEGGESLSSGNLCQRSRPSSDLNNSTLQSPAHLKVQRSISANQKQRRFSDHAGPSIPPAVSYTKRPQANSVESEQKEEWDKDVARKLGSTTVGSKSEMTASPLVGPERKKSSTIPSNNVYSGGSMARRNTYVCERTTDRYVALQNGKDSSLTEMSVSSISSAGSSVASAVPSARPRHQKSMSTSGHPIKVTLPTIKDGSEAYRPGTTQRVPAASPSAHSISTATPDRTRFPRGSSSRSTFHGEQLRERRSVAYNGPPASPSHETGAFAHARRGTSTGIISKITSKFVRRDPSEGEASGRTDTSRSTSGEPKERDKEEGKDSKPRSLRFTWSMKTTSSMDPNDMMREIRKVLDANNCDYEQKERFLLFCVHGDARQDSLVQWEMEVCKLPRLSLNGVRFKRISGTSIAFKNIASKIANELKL
Chain of Serine/threonine-protein kinase Chk2 (Homo sapiens) (O96017 whole entry): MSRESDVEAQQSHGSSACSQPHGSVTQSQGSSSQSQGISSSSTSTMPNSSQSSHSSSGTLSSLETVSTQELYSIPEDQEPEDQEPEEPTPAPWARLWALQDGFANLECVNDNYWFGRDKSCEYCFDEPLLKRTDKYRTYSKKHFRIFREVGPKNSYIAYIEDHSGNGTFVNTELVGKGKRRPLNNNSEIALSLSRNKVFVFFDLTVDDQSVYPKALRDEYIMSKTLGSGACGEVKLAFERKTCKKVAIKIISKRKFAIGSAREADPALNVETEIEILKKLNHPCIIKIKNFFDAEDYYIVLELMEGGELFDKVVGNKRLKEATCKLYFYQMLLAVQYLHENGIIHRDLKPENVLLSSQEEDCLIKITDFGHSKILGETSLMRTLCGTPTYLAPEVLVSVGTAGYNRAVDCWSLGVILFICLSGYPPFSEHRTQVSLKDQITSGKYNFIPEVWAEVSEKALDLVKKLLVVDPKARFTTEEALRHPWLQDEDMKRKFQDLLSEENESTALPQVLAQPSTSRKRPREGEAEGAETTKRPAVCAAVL
Chain of MAP kinase-activated protein kinase 2 (Homo sapiens) (P49137 whole entry, looked up): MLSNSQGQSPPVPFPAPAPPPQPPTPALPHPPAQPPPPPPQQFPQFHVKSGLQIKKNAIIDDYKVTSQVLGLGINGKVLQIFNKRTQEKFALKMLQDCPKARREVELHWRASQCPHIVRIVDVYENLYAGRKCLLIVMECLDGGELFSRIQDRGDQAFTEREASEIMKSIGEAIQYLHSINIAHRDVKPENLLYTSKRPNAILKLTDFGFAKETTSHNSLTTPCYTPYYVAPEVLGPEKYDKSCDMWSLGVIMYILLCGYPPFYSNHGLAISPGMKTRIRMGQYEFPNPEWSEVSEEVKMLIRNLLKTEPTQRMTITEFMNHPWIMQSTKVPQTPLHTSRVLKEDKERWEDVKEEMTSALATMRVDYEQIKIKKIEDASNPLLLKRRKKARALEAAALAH
Chain of Death-associated protein kinase 1 (Homo sapiens) (P53355 whole entry, looked up): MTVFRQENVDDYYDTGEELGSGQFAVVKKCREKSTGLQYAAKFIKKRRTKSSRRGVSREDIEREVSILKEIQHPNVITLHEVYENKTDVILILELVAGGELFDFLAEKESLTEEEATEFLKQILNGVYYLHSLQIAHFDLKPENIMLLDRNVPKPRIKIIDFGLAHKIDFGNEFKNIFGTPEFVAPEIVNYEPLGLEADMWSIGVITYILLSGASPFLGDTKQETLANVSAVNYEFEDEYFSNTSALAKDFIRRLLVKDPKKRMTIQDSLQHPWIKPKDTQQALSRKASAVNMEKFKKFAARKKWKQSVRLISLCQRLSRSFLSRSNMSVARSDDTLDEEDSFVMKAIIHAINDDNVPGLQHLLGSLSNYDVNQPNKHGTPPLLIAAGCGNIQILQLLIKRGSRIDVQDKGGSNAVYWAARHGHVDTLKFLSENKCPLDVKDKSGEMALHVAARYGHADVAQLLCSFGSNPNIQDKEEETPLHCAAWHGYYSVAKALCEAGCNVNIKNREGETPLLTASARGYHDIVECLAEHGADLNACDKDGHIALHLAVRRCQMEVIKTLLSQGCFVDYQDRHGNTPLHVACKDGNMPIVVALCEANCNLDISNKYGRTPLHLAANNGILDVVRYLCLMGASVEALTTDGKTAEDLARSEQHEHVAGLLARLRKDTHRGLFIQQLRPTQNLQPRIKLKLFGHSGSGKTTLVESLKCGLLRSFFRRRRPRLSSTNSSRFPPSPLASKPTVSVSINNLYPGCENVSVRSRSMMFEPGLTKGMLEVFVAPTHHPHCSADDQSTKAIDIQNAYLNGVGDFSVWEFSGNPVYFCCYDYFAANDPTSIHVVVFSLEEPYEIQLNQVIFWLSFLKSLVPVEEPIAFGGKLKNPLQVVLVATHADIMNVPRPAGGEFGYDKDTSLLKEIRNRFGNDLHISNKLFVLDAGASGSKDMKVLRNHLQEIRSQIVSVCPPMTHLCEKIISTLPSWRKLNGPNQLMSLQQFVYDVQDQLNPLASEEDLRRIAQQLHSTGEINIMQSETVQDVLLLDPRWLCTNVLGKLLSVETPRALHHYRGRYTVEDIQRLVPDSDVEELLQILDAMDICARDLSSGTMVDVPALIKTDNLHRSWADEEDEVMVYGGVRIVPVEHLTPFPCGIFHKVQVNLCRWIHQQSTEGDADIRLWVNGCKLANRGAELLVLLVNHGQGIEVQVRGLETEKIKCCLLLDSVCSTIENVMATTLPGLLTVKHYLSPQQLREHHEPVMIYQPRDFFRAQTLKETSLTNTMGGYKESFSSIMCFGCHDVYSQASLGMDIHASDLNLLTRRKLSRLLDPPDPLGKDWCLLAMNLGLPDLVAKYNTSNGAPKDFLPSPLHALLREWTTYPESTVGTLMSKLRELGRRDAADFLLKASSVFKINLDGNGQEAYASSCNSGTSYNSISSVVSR
Chain of Calcium/calmodulin-dependent protein kinase type II subunit alpha (Homo sapiens) (Q9UQM7 whole entry): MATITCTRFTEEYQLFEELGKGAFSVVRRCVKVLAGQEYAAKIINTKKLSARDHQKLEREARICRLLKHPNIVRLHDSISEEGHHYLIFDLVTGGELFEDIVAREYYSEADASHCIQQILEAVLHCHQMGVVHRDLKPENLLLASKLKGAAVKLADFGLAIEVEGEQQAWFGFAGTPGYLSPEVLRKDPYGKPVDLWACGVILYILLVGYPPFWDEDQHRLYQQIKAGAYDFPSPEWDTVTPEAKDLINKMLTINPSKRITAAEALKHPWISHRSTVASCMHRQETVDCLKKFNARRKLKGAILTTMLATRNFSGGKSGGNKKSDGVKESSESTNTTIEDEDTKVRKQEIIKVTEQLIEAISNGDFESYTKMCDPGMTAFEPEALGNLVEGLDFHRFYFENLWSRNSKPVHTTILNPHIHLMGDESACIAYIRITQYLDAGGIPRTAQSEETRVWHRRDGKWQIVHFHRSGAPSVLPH
Chain of MAP kinase-activated protein kinase 3 (Homo sapiens) (Q16644 whole entry, looked up): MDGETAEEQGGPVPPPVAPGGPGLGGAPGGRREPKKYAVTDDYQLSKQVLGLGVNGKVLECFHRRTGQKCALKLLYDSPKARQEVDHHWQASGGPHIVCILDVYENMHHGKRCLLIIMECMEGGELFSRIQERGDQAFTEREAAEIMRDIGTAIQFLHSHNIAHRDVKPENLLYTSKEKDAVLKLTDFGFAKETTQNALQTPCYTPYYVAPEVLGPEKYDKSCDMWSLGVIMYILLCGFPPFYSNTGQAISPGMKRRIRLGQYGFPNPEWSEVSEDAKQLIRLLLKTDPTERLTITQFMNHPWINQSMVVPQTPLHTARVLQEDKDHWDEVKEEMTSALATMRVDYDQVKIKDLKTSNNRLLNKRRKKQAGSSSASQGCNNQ
Chain of Calcium/calmodulin-dependent protein kinase type II subunit delta (Homo sapiens) (Q13557 whole entry): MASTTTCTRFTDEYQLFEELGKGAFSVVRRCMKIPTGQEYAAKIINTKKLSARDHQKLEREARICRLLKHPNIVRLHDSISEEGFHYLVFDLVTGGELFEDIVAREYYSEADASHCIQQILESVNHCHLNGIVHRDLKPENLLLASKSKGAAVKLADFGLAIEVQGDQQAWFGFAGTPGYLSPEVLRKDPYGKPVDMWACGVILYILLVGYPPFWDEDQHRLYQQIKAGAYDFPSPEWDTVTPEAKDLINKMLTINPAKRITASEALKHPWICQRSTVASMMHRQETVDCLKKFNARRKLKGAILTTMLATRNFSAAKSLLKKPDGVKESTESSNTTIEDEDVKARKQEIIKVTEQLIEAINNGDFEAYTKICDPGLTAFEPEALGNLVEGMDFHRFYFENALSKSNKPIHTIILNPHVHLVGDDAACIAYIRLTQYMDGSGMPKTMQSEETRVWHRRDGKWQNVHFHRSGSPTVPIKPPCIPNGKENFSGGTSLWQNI

On to `CC(C)c1ccc(Nc2nccc(-c3cnn4ncccc34)n2)cc1`, for which the inhibition was 4.19% in experiment [1]; 2.72% in experiment [2]; 8.29% in experiment [3]; 1.15% in experiment [4]; 2.83% in [5]; -1.58% in experiment [6]. The inhibition in experiment [7] was -2.41%; in experiment [8] it was 1.57%; in experiment [9] it was 3.38%; in [10], -1.79%; in [11], -2.33%; in experiment [12], 0.5%. Moreover, the inhibition is -1.7% in [13]; 0.86% in experiment [14]; 0.39% in experiment [15]; 3.55% in experiment [16]; 6.14% in experiment [17]; 0.51% in experiment [18]. In addition, the inhibition was determined as 4.24% in experiment [19] and 2.56% in [20].

For the compound `Cc1ccc(O)cc1Nc1ccnc2ccc(S(C)(=O)=O)cc12`, the inhibition in [1] was 6.06%; in experiment [2], 3.19%; in [3] it was 3.36%; in [4], -1.1%; in experiment [5], -1.84%; in experiment [6] it was 8.75%. In addition, the inhibition in experiment [7] was determined as 9.21%; in experiment [8], 8.1%; in [9], 15.1%; in experiment [10] it was 12.2%; in experiment [11] it was 13.2%; in [12] it was 2.11%. Moreover, the inhibition in experiment [13] turned out to be 1.09%; in experiment [14] it was 4.78%; in experiment [15], 5.17%; in experiment [16], 14.2%; in [17] it was 24.2%; in experiment [18], 4.73%. In addition, the inhibition in experiment [19] was 7.33%; in [20] it was 2.7%.

Take `COC(=O)c1ccc2c(c1)C(=Cc1cc(Br)c(O)c(Br)c1)C(=O)N2`: the inhibition is 5.83% in [1]; 3.29% in [2]; 9.61% in experiment [3]; -0.49% in experiment [4]; 4.64% in experiment [5]; 9.68% in [6]. Further, the inhibition is 14.6% in [7]; 8.72% in [8]; 20.6% in experiment [9]; 9.92% in [10]; -8.17% in experiment [11]; 1.31% in experiment [12]. The inhibition in [13] worked out at 0.79%; in experiment [14], 4.54%; in experiment [15] it was 7.08%; in experiment [16] it was 8.04%; in experiment [17], 10.5%; in [18], 1.62%. For the same compound, the inhibition in experiment [19] was 5.65%; in [20], -2.9%.

For the compound `NS(=O)(=O)c1ccc(-c2cc3ccncc3cc2OCc2ccccc2)cc1`, the inhibition in experiment [1] is 2.94%; in experiment [2], 2.4%; in [3] it was 4.59%; in experiment [4], -1.16%; in experiment [5], 2.15%; in [6], 0.26%. In addition, the inhibition in [7] was 0.12%; in experiment [8] it was 2.85%; in experiment [9], 4.7%; in [10] it was 1.1%; in [11], 1.02%; in experiment [12], 0.91%. Further, the inhibition worked out at 3.41% in [13]; 1.47% in [14]; 1.1% in experiment [15]; 5.12% in [16]; 6.72% in [17]; 0.77% in [18]. In addition, the inhibition in experiment [19] is 3.63%; in experiment [20], -0.26%.

Take `OCc1ccc(-c2nc(-c3ccccn3)c(-c3ccc4c(c3)OCO4)[nH]2)cc1`: the inhibition in [1] is 5.43%; in experiment [2] it was 4.96%; in experiment [3], 4.65%; in experiment [4], 0.02%; in [5], -0.32%; in experiment [6], 3.36%. The inhibition in [7] worked out at 3.17%; in [8], 3.25%; in experiment [9] it was 4.36%; in experiment [10], 4.31%; in [11], 6.09%; in experiment [12] it was 2.19%. The inhibition in experiment [13] worked out at 2.76%; in experiment [14], 1.95%; in [15], 1.87%; in [16], 3.91%; in experiment [17] it was 6.87%; in experiment [18], 4.66%. Also, the figures for the inhibition in experiment [19] and in experiment [20] were 4.32% and 4.6%, respectively.
